From PubChem BioAssay (NCI) come the findings set out here.

Common to all, as to assay: NCI-60 one-dose screen, 48 h (100 = growth as untreated, 0 = no growth, -100 = all killed)
What all share (conditions): 10 µM

Test [1] relates to HCT-15 colon.
Test [2] relates to HT29 colon.
Test [3] has as its system SNB-75 CNS.
The test system of test [4] is SNB-19 CNS.
Test [5] deals with U251 CNS.
Test [6] concerns PC-3 prostate.
The subject of test [7] is SK-MEL-5 melanoma.
Test [8] relates to UACC-62 melanoma.
Test [9] deals with LOX IMVI melanoma.
Test [10] deals with SK-MEL-28 melanoma.
Test [11] has as its system SK-MEL-2 melanoma.
Test [12] has as its system EKVX NSCLC.
The test system of test [13] is SN12C renal.
Test [14] relates to UO-31 renal.
In test [15] the test system is TK-10 renal.
The subject of test [16] is ACHN renal.
The subject of test [17] is CAKI-1 renal.
Test [18] concerns A498 renal.
The subject of test [19] is CCRF-CEM leukemia.

Structures are written as SMILES. About 83,000 compounds went through this panel and 20% of them were active in at least one assay; those are over-represented in the sample as a whole.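 Single-concentration screen, 48 h exposure, 96-well plates. Endpoint: percent growth. Below 10 = active.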 A number with no mark means an inactive call. The source made the active and inactive calls.

For the compound `CCN1CCN(c2ccc(NC(=O)Nc3ccc4c(c3F)CCN4c3ccnc(C(=O)NC)c3)cc2C(F)(F)F)CC1`, the growth in test [1] is -91.1% (active); in test [2], -79% (active); in test [3], -80.8% (active); in test [4], -84.3% (active); in [5], -93.8% (active); in test [6], 23.4%. Further, the growth in test [7] is -100% (active); in test [8], 95.8%; in test [9], -99.9% (active); in [10], -83.6% (active); in test [11], 99.6%; in test [12], -76.9% (active). Moreover, the growth in [13] was 104%; in [14], 85.3%; in [15], 118%; in test [16], 54.9%; in [17], -87.9% (active); in test [18], 142%. Moreover, the growth in test [19] is -42.3% (active).

For the compound `COc1ccccc1NCc1ccc(CO)n1-c1ccc(C)cc1`, the growth in test [1] was 96.7%; in [2], 102%; in test [3], 80.2%; in test [4], 94.9%; in test [5], 96.1%; in [6] it was 80.2%. The growth is 100% in test [7]; 83.8% in test [8]; 86.5% in test [9]; 106% in test [10]; 104% in test [11]; 98.9% in [12]. For the same compound, the growth in [13] is 86.8%; in test [14], 60.3%; in test [15] it was 107%; in [16] it was 93.3%; in test [17], 79.9%; in test [18], 123%. Besides, the growth in [19] was 86.3%.

`Nc1cccnc1/C=N/NC(=S)NCCNC(=O)c1ccc(-n2nc(-c3ccccc3O)nc2-c2ccccc2O)cc1`: the growth in test [1] was 17.9%; in [2] it was -42.8% (active); in test [3] it was 48.1%; in [4], 13.2%; in test [5] it was 12.4%; in test [6], 9.05% (active). The growth in test [7] is -42% (active); in test [8], -62.6% (active); in test [9], -45.2% (active); in test [10], 14.8%; in test [11] it was -4.94% (active); in test [12] it was 2.53% (active). The growth in [13] was 5.7% (active); in test [14], -3.95% (active); in test [15], 12.3%; in [16] it was 2.89% (active); in test [17], 4.97% (active); in test [18], 73.7%. The growth in test [19] was -6.46% (active).

`CC1(C)CC[C@]2(C(=O)Nc3ccccc3)CC[C@]3(C)C(=CC[C@@H]4[C@@]5(C)CC[C@H](N)C(C)(C)[C@@H]5CC[C@]43C)[C@H]2C1`: the growth in test [1] was -71.4% (active); in test [2] it was 21.8%; in [3], 95.6%; in [4], 100%; in [5], -47.5% (active); in test [6], 75.8%. For the same compound, the growth in [7] was 94.5%; in [8], 115%; in test [9], -98.7% (active); in test [10] it was 109%; in [11], 107%; in test [12], 90.5%. For the same compound, the growth is 87.7% in test [13]; 71.5% in test [14]; 107% in test [15]; 90.3% in [16]; 79.9% in test [17]; 131% in test [18]. The growth in test [19] is 32.6%.

As for `Cc1ccc(NC(=O)NCn2c(=O)[nH]c3ccccc3c2=O)cc1`, the growth was 92.1% in test [1]; 109% in [2]; 29% in test [3]; 52.6% in test [4]; 61.5% in [5]; 84.1% in test [6]. For the same compound, the growth in test [7] is 85.1%; in test [8] it was 60.9%; in [9], 83.7%; in test [10], 94.5%; in test [11] it was 93.1%; in test [12] it was 87.6%. Besides, the growth is 68.6% in [13]; 44.5% in test [14]; 72.5% in [15]; 35% in [16]; 61.4% in test [17]; 90.4% in test [18]. Further, in test [19], the growth was 97.5%.

Take `COc1ccc2[nH]c(O)c(N=NC(=O)COc3ccc(NC(=O)Nc4ccc(Cl)c(Cl)c4)cc3)c2c1`: the growth in test [1] is 56.1%; in test [2], -88.4% (active); in [3], -37% (active); in test [4] it was 7.22% (active); in [5], -94.2% (active); in [6], -33.4% (active). For the same compound, the growth was -56.3% (active) in test [7]; 14.4% in test [8]; -100% (active) in test [9]; -59.8% (active) in test [10]; 14.5% in test [11]; 31.9% in test [12]. Besides, the growth in test [13] was -42% (active); in [14], 111%; in test [15] it was 15.5%; in [16], 57%; in test [17], 60.7%; in test [18] it was -1.89% (active). The growth in test [19] is 20.8%.

`COC[C@@H](CC(C)C)N=C1NC(=O)/C(=C/c2ccc3ncoc3c2)N1`: the growth was 1.92% (active) in test [1]; 8.17% (active) in test [2]; -9.28% (active) in test [3]; 17.5% in test [4]; 16.4% in test [5]; 42.4% in test [6]. The growth is 3.83% (active) in [7]; -27.3% (active) in test [8]; 6.76% (active) in test [9]; 0.832% (active) in test [10]; -75.8% (active) in test [11]; 18% in test [12]. Further, the growth in [13] was 15.1%; in [14], -8.68% (active); in test [15], 36.5%; in test [16] it was 7.63% (active); in [17], 6.77% (active); in [18] it was -9.51% (active). Further, the growth in test [19] is 15.2%.

Regarding `COc1ccc(C(C)=C(c2ccc(OCCCN(C)C)cc2)c2ccc(OCCCN(C)C)cc2)cc1`, the growth is -72.7% (active) in test [1]; -94.3% (active) in test [2]; -95.3% (active) in test [3]; -97.4% (active) in test [4]; -97.5% (active) in [5]; -82.3% (active) in test [6]. The growth in test [7] was -98.5% (active); in test [8] it was -96.6% (active); in test [9], -92.5% (active); in [10] it was -97.9% (active); in test [11], -92.8% (active); in test [12] it was -85.1% (active). Besides, the growth in test [13] is -94.2% (active); in test [14], -99.4% (active); in [15] it was -97.7% (active); in [16], -100% (active); in test [17] it was -100% (active); in test [18], -85.2% (active). In [19], the growth is -81.2% (active).
